Records with an inconclusive call do not appear. Active and inactive are the calls of the source. Unless noted, the call rests on the fitted dose curve; in most records, active means well fitted curve in the direction sought with a large enough effect in the repeat runs; inconclusive means weak or mixed curves; inactive means no such curve, though single readings can be large; an effect the other way counts as inactive or inconclusive.
Key:
[1] = molecular target: Thyrotropin receptor (Homo sapiens) (UniProt P16473); test: qHTS assay to identify small molecule agonists of the thyroid stimulating hormone receptor (TSHR) signaling pathway (AID 1224843; calls by dose curve; further: nearly all actives have a fitted effect of over 45% in size)
Thyrotropin receptor (Homo sapiens), sequence (P16473 whole entry, looked up): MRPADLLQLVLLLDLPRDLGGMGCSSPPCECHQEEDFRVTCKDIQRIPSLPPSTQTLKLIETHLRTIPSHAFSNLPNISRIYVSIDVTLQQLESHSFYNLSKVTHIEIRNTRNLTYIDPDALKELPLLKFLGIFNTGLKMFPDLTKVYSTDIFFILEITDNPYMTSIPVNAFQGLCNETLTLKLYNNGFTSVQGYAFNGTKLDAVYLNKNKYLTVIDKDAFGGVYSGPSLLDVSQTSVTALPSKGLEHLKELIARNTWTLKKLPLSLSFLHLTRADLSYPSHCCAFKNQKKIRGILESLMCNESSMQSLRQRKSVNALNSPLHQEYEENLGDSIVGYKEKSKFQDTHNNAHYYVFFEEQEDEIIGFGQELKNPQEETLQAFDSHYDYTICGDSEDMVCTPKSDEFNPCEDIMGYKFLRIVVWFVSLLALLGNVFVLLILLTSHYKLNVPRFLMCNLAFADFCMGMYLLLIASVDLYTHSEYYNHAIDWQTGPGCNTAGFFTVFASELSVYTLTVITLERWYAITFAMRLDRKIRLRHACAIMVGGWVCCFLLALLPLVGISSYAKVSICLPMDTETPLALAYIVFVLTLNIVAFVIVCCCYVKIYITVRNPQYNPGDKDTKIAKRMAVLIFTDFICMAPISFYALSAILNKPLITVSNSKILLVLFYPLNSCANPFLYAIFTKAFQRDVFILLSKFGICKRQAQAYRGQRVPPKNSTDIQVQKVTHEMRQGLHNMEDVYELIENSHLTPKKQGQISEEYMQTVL
Outline: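 HEK293/TSHR, 800 cells/well; cpd 30 min RT; add cAMP-d2 + anti-cAMP-cryptate, 1 h RT; fluorescence read on plate reader. 15-pt titration, n=3.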

[2] = qHTS assay to identify small molecule agonists of the hypoxia (HIF-1) signaling pathway - cell viability counter screen (AID 1224844; calls by dose curve; further: nearly all actives have a fitted effect of over 50% in size)
Outline: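 Cytotoxicity was measured in parallel with the HRE-driven beta-lactamase readout: after 17 hrs of compound exposure at 37C, HRE-bla ME-180 cells received CellTiter-Glo and luminescence was recorded 30 min later.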

[3] = qHTS assay to identify small molecule agonists of H2AX (AID 1224845; active means well fitted activation curve with a large enough effect in the signal ratio in the repeat runs, not every such curve was filed as active; the % refers to the signal ratio)
Outline: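 Wild-type CHO-K1 cells, plated overnight, exposed 3hr at 37C to 15 concentrations (0.76% DMSO final). Lysed, then HTRF anti-pH2AX (S139) cryptate and anti-H2AX-d2 antibodies, 24 hr room temperature; 665/620 nm emission read.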

[4] = qHTS RealTime-Glo MT Cell Viability Assay in HepG2 cells - 24 hour (AID 1224867); further: nearly all actives have a fitted effect of over 50% in size
Outline: (§1)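 Luminescence read-out: viable HepG2 cells reduce a prosubstrate to a NanoLuc substrate, giving a signal proportional to live cell number. Reads taken at 0, 8, 16, 24, 32 and 40 h of compound exposure at 37 C.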

[5] = qHTS RealTime-Glo MT Cell Viability Assay in HepG2 cells - 40 hour (AID 1224870); further: nearly all actives have a fitted effect of over 50% in size
Outline: (§2)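 HepG2 cells (600/well) mixed with RealTime-Glo MT reagent, settled 5 h at 37 C/5% CO2 before compound addition. Nonlytic NanoLuc luminescence from viable-cell prosubstrate reduction read repeatedly during 40 h treatment at 37 C.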

[6] = A CellTox Green Cytotoxicity Assay to monitor cytotoxicity in HEK293 cells - 40 hour (AID 1224871); further: nearly all actives have a fitted effect of over 45% in size; further: potency means the concentration at half of the fitted maximal effect
Outline: (§3)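 Cells (HEK293, 600/well) and dye reagent are dispensed together. After 5 h at 37 C, 23 nL compound is pinned in. Plates stay at 37 C for 40 h with fluorescence read at 0h, 8h, 16h, 24h, 32h and 40h.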

[7] = qHTS RealTime-Glo MT Cell Viability Assay in HEK293 cells - 16 hour (AID 1224872); further: nearly all actives have a fitted effect of over 50% in size; further: potency means the concentration at half of the fitted maximal effect; on activity change, negative = cytotoxicity: top concentration of the series differs between compounds
Outline: (§4)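 Nonlytic real-time viability readout: viable cells convert prosubstrate to NanoLuc substrate, giving luminescence proportional to live cell number. HEK293, 600 cells/well, compound added after 5 h, continuous culture at 37 C.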

[8] = qHTS RealTime-Glo MT Cell Viability Assay in HepG2 cells - 8 hour (AID 1224873); further: nearly all actives have a fitted effect of over 55% in size
Outline: as §2

[9] = qHTS RealTime-Glo MT Cell Viability Assay in HEK293 cells - 40 hour (AID 1224874); details: RealTime-Glo luminescence; max response: active compounds read low; further: nearly all actives have a fitted effect of over 50% in size; further: potency means the concentration at half of the fitted maximal effect
Outline: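 Real-time viability in HEK293: signal arises when living cells convert a prosubstrate for NanoLuc in the medium, so luminescence tracks viable cell number. Compound (23 nL, DMSO) added 5 h post-seeding; kinetic reads at 0–40 h, 37 C.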

[10] = A CellTox Green Cytotoxicity Assay to monitor cytotoxicity in HEK293 cells - 24 hour (AID 1224875); further: nearly all actives have a fitted effect of over 45% in size
Outline: as §3

[11] = A CellTox Green Cytotoxicity Assay to monitor cytotoxicity in HepG2 cells - 16 hour (AID 1224876); further: nearly all actives have a fitted effect of over 45% in size
Outline: (§5)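 Cells and non-lytic dye reagent are dispensed together (600 HepG2 cells/well) and incubated 5 h before DMSO compound transfer. Kinetic fluorescence is then recorded in the same wells during 40 h at 37 C.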

[12] = qHTS RealTime-Glo MT Cell Viability Assay in HepG2 cells - 32 hour (AID 1224877); further: nearly all actives have a fitted effect of over 55% in size
Outline: as §1

[13] = A CellTox Green Cytotoxicity Assay to monitor cytotoxicity in HepG2 cells - 24 hour (AID 1224878); further: nearly all actives have a fitted effect of over 45% in size; further: potency means the concentration at half of the fitted maximal effect
Outline: as §5

[14] = A CellTox Green Cytotoxicity Assay to monitor cytotoxicity in HepG2 cells - 40 hour (AID 1224879); further: nearly all actives have a fitted effect of over 40% in size; further: potency means the concentration at half of the fitted maximal effect
Outline: as §5

[15] = qHTS assay to identify small molecule agonists of the hypoxia (HIF-1) signaling pathway (AID 1224846; active means well fitted activation curve with a large enough effect in the signal ratio in the repeat runs, not every such curve was filed as active; the % refers to the signal ratio)
Outline: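 Compounds from the Tox21 10K library, dissolved in DMSO, are tested for induction of a hypoxia response element–controlled beta-lactamase reporter in ME-180 cells. Exposure lasts 17 hrs at 37C after a 5 hr settling period, followed by CCF4-AM FRET substrate.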

[16] = qHTS assay to identify small molecule agonists of H2AX - cell viability counter screen (AID 1224847; calls by dose curve; further: top concentration of the series differs between compounds; nearly all actives have a fitted effect of over 30% in size)
Outline: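 For this counter screen, overnight-attached CHO-K1 cells received test compounds (15 concentrations, 0.76% DMSO final); 3 hr later at 37C, CellTiter-Glo reagent was added and luminescence recorded after 30 min at room temperature.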

[17] = qHTS assay to identify small molecule antagonists of the estrogen related receptor (ERR) signaling pathway from Tox21 library (AID 1224848); further: nearly all actives have a fitted effect of over 50% in size; further: potency means the concentration at half of the fitted maximal effect
Outline: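 Compounds dissolved in DMSO are pin-transferred onto ERR reporter cells (2,000 per well) that have settled for 6 h at 37 C. Plates then incubate 18 h at 37 C before ONE-Glo luciferase reagent and a luminescence read 30 min later.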

[18] = qHTS assay to identify small molecule agonists of the estrogen related receptor (ERR) signaling pathway from Tox21 library (AID 1224849; calls by dose curve; further: nearly all actives have a fitted effect of over 15% in size); details: ERR reporter cell line, ONE-Glo luciferase, 18 h; at 92.4 µM (top of the series) unless noted
Outline: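 Cells carrying the ERR reporter were plated and allowed to settle for 6 h, exposed to library compounds for 18 h at 37 C, then lysed with ONE-Glo and luminescence measured.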

[19] = qHTS RealTime-Glo MT Cell Viability Assay in HEK293 cells - 32 hour (AID 1224868); further: nearly all actives have a fitted effect of over 50% in size; further: potency means the concentration at half of the fitted maximal effect; on activity change, negative = cytotoxic: top concentration of the series differs between compounds
Outline: as §4

[20] = A CellTox Green Cytotoxicity Assay to monitor cytotoxicity in HEK293 cells - 0 hour (AID 1224869); further: nearly all actives have a fitted effect of over 50% in size
Outline: as §3
On the % scale 0 is the no-effect control and ±100 the full control effect.

CCCC(=O)O[C@]1(C(=O)COC(=O)CC)CC[C@H]2[C@@H]3CCC4=CC(=O)CC[C@]4(C)[C@H]3[C@@H](O)C[C@@]21C
inactive: activation [1] -3.04% [at 19 µM] | activity change, negative = cytotoxicity [2] -1.64% [at 15.8 µM] | activation (H2AX phosphorylation) [3] -1.56% [at 31.6 µM] | activity change, negative = cytotoxicity [4] 1.66% [at 15.8 µM] | activity change, negative = cytotoxic [5] -0.605% [at 15.8 µM] | cytotoxicity increase [6] -16.6% [at 15.8 µM] | activity change, negative = cytotoxicity [7] 5.42% [at 15.8 µM] | viability change, negative = cytotoxic [8] 4.81% [at 15.8 µM] | max response [9] 4.99% | activity change [10] -15.7% [at 15.8 µM, active compounds read high] | cytotoxicity increase [11] -6.66% [at 15.8 µM] | activity change, negative = cytotoxic [12] 2.32% [at 15.8 µM] | cytotoxicity [13] -8.51% [at 15.8 µM] | cytotoxicity increase [14] -7.71% [at 15.8 µM]

CC1=CC(=O)CC(C)(C)C1(O)/C=C/C(C)=C\C(=O)O (configuration not stated)
inactive: Potency [1] | Potency [2] | outcome [15] | Potency [16] | Potency [17] | activity change, positive = activation [18] 4.36% | Potency [4] | Potency [19] | Potency [20] | Potency [5] | Potency [6] | Potency [7] | max response [9] 8.54% | Potency [10] | Potency [11] | Potency [12] | Potency [13] | Potency [14]

CCn1cc(C(=O)O)c(=O)c2cc(F)c(N3CCNCC3)nc21
inactive: Potency [1] | Potency [2] | Potency [3] | Potency [4] | Potency [19] | Potency [20] | Potency [5] | Potency [6] | Potency [7] | Potency [8] | max response [9] 10.3% | Potency [10] | Potency [11] | Potency [12] | Potency [13] | Potency [14]

CC(=O)[C@H]1CC[C@H]2[C@@H]3C=CC4=CC(=O)CC[C@@]4(C)[C@@H]3CC[C@]12C
inactive: Potency [1] | Potency [2] | Potency [3] | Potency [4] | Potency [20] | Potency [5] | Potency [7] | Potency [8] | Potency [10] | Potency [11] | Potency [12] | Potency [13] | Potency [14]

O=C(CCC1CCN(Cc2ccccc2)CC1)c1ccc2c(c1)NCCCC2
inactive: Potency [1] | Potency [2] | outcome [15] | Potency [16] | activity change, positive = activation [18] -36% [at 42.5 µM] | Potency [4] | Potency [20] | Potency [5] | Potency [8] | Potency [10] | Potency [11] | Potency [12] | Potency [13]
active: Potency [17] 18.8 µM | Potency [19] 8.49 µM | Potency [7] 9.52 µM | Potency [9] 9.52 µM

CCc1cccc(N(C)C(N)=Nc2cccc3ccccc23)c1
inactive: Potency [1] | Potency [2] | outcome [15] | Potency [4] | Potency [5] | Potency [6] | Potency [7] | Potency [8] | Potency [10] | Potency [11] | Potency [12]

NC(=O)N(O)[C@@H]1C=C[C@H](Oc2cccc(Oc3ccc(F)cc3)c2)C1
inactive: Potency [1] | Potency [2] | Potency [3] | Potency [17] | activity change, positive = activation [18] -15% | Potency [4] | Potency [5] | Potency [12]
active: Potency [19] 17.4 µM | Potency [6] 43.6 µM | Potency [9] 19.5 µM | Potency [13] 38.9 µM | Potency [14] 38.9 µM

Reference: PubChem BioAssay (Tox21)
